Drawing on PubChem BioAssay AID590 (National Center for Advancing Translational Sciences (NCATS), 2007), this text covers max dye-equivalent concentration for 55 compounds.

Hit rate of the full screen: of about 59,000 compounds, about 6,500 (11%) were called active. Roughly 15% stayed inconclusive and do not appear here. No stated cut-off is given here; in the data, active means max dye-equivalent concentration above about 10 nM; inconclusive means mostly about 1.1 nM to 9.6 nM; inactive means weaker than that. The full list was thinned out, with actives kept by preference.

This assay is described as follows: qHTS Assay for Spectroscopic Profiling in A350 Spectral Region. The following applies: Compound autofluorescence, 340/450 nm, Alexa 350 dye-equivalents; hits give high values. (In general: qHTS replaces the single test concentration by a dilution series.)
For the compound `CC(c1ccccc1)n1c(NCCCn2ccnc2)nc2c1c(=O)[nH]c(=O)n2C` (stereo not given), the max dye-equivalent concentration result is “inactive”.
For `O=c1oc2cc(O)ccc2cc1-c1ccc(F)cc1`, the max dye-equivalent concentration is 100 nM (active).
With `COc1ccccc1N1CCN(C(=O)Cn2nnc(-c3cccs3)n2)CC1` the entry was “inactive”; with `c1ccc2c(Nc3ccncc3)nc(-c3ccoc3)nc2c1`, “inactive”; with `COc1cccc(-c2nc(Nc3ccncc3)c3ccccc3n2)c1`, “inactive”.
Take `O=C1CCC(=O)N1CCOP1(=O)COc2ccccc2OC1`: the max dye-equivalent concentration result is “inactive”.
With `O=C(Nc1ccc2c(c1)OCCO2)c1ccncc1` the entry was “inactive”.
For `O=C(Nc1ccc(-c2nnc(-c3ccccc3)o2)cc1)c1ccc(Br)o1` the value was 68 nM (active); for `COc1ccc2c(c1)CCc1c(C(=O)N3CCc4ccccc4C3)noc1-2`, “inactive”.
With `CC(=NCC1CCCO1)c1c(O)[nH]c(=O)[nH]c1=O` (stereo not given) the entry was “inactive”.
In the case of `CCCS(=O)(=O)N1CCN(C(=O)c2cccs2)CC1`, the max dye-equivalent concentration entry is “inactive”.
For `Cn1c2ccccc2c2c(C(=O)N3CCN(c4ccc(F)cc4)CC3)cn(C3CCCC3)c(=O)c21` the value was 13 nM (active); for `CCc1nc(Nc2ccc3nccnc3c2)c2oc3ccccc3c2n1`, 82 nM (active).
For the compound `CCOC(=O)c1csc(NC(=O)c2ccc(S(=O)(=O)N3CCCC3)cc2)n1`, the max dye-equivalent concentration result is “inactive”.
On to `OCCCNCc1ccccn1`, for which the max dye-equivalent concentration result is “inactive”.
For `O=C(CCCN1C(=O)C2C3C=CC(C3)C2C1=O)N1CCN(c2ccccc2)CC1` (stereo not given) the value was “inactive”; for `Cc1cc(N2CCCC2=O)cc(C)c1S(N)(=O)=O`, “inactive”; for `COc1ccccc1CNCc1cccs1`, “inactive”.
For `COc1ccccc1N=C1SC(C)CN1C(=O)C1CCC1` (stereo not given) the value was “inactive”; for `CC(C)OC(=O)C(C#N)c1nc2ccccc2nc1N1CCN(Cc2ccc3c(c2)OCO3)CC1` (stereo not given), 120 nM (active).
With `COc1ccc(OC)c([C@H](O)CNC(=O)CN)c1` the entry was “inactive”; with `CC(C)(C)n1nnc(CCc2nnn(C(C)(C)C)n2)n1`, “inactive”; with `COc1cccc(NC(=O)c2ccccc2SC)c1`, “inactive”.
Turning to `O=C(COC(=O)C12CC3CC(CC(C3)C1)C2)NCc1ccco1`, the max dye-equivalent concentration is 16 nM (active).
For `O=S(=O)(c1ccccc1)N(CC(O)CN1CCCCC1)c1ccccc1` (stereo not given) the value was “inactive”; for `CC(=O)Nc1ccn(Cc2c(F)cccc2Cl)n1`, “inactive”.
For `Cc1cc(C)cc(NC(=O)N2CCC(NC(=O)c3ccc(F)cc3)CC2)c1` the value was “inactive”; for `COC(=O)c1ccccc1NC(=O)CN(Cc1ccccc1)S(C)(=O)=O`, “inactive”; for `O=c1[nH]nc(CSCc2ccccc2Cl)[nH]1`, “inactive”.
For the compound `O=C(OCCN1CCOCC1)C1(c2ccccc2)CCCCC1`, the max dye-equivalent concentration result is “inactive”.
`CCOC(=O)c1cc(NC(=O)c2cccnc2)cc(C(=O)OCC)c1`: the max dye-equivalent concentration result is “inactive”.
Consider `Fc1ccc(-c2nnc3sc(-c4ccc5c(c4)OCO5)nn23)cc1`, for which the max dye-equivalent concentration is 36 nM (active).
With `CC(=O)N(CN1C(=O)C2CC=CCC2C1=O)c1cccc(Cl)c1` (stereo not given) the entry was “inactive”; with `O=C(Nc1nc2cc3c(cc2s1)OCCO3)c1cccc(S(=O)(=O)N2CCOCC2)c1`, 15 nM (active); with `COc1ccc(S(=O)(=O)Nc2c(C)n(C)n(-c3ccccc3)c2=O)cc1`, “inactive”.
In the case of `CCOc1ccccc1N(CC(=O)NC1CCCCC1)C(=O)CCCC(=O)Nc1ccccn1`, the max dye-equivalent concentration entry is “inactive”.
In the case of `O=C(NC1CCCCC1)n1c(=O)oc2cc(S(=O)(=O)N3CCCCC3)ccc21`, the max dye-equivalent concentration entry was “inactive”.
With `S=c1c2[nH]cnc2ncn1CCSc1ncnc2nc[nH]c12` the entry was “inactive”; with `CCN1CCN(c2ncnc3c2oc2nc(C)c4c(c23)CC(C)(C)OC4)CC1`, “inactive”.
With `Cc1ccc(-n2ncc3c(N4CCN(c5ccc(F)cc5)CC4)ncnc32)c(C)c1`, the max dye-equivalent concentration entry is “inactive”.
For `C[C@@H](N)[C@@H](C)Cc1ccccc1`, the max dye-equivalent concentration result is “inactive”.
With `C=CCNc1nnc(SCC(=O)N2CCCCC2)c2ccccc12`, the max dye-equivalent concentration was 15 nM (active).
With `CCNc1nc(N)nc(Oc2ccc(OCC)nn2)n1` the entry was “inactive”; with `Cc1cc(=O)[nH]c(SCC(N)=O)c1C#N`, “inactive”.
For the compound `C[C@@H]1C[C@H]2[C@@H]3C[C@H](F)C4=CC(=O)C=C[C@@]4(C)[C@]3(F)[C@H](O)C[C@]2(C)[C@@]1(O)C(=O)CO`, the max dye-equivalent concentration result is “inactive”.
With `CCCCCC(=O)Nc1ccc2oc(-c3ccncc3)nc2c1`, the max dye-equivalent concentration is 29 nM (active).
With `CC(=O)c1cccc(NC(=O)N2CCCC2C(=O)NCCC(C)C)c1` (stereo not given) the entry was “inactive”; with `O=c1c2ccccc2nnn1CSc1nc2sc3c(c2c(=O)n1CC1CCCO1)CCC3` (stereo not given), “inactive”.
With `Cc1cc(C(=O)COC(=O)CCCN2C(=O)c3ccccc3C2=O)c(C)n1C` the entry was “inactive”; with `CN1CCc2c(sc3c2c(NCc2ccco2)nc2nnnn23)C1`, 530 nM (active).
Take `O=C(NCCc1ccccn1)c1ccc(COc2ccccc2)o1`: the max dye-equivalent concentration result is “inactive”.
With `Cc1ccc(-c2noc(CN3CCN(Cc4ccccc4)CC3)n2)cc1` the entry was “inactive”; with `NC(=O)CSc1oc(-c2cccs2)nc1S(=O)(=O)c1ccccc1`, “inactive”.
With `CC(=O)N1CCN(C(=O)Nc2cccc(C(F)(F)F)c2)CC1` the entry was “inactive”; with `CCNS(=O)(=O)c1ccc(NC(=O)Nc2cccc(OC)c2)cc1`, “inactive”.
